# Test results published in PubChem BioAssay (NCI).
# This is part of a sample that, as a whole, favours compounds with a hit. Of some 83,000 tested, about 20% had one in any assay.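 Cells were grown in 96-well plates and exposed to the test compound at a single concentration for 48 hours; results are reported as percent growth, with values below 10 considered active.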 Unmarked numbers belong to inactive results. Activity calls are given as the source filed them.
# Columns and labels:
# Experiment in all cases: NCI-60 one-dose screen, 48 h (100 = growth as untreated, 0 = no growth, -100 = all killed)
# Settings in all cases: 10 µM unless noted
# NCI-H23 lung = system: NCI-H23 lung
# NCI-H226 lung = system: NCI-H226 lung
# NCI-H322M lung = system: NCI-H322M lung
# HOP-62 NSCLC = system: HOP-62 NSCLC
# NCI-H460 lung = system: NCI-H460 lung
# HOP-92 NSCLC = system: HOP-92 NSCLC
# NCI-H522 lung = system: NCI-H522 lung
# A549/ATCC NSCLC = system: A549/ATCC NSCLC
# 786-0 renal = system: 786-0 renal
# COLO 205 colon = system: COLO 205 colon
Compound,growth (NCI-H23 lung),growth (NCI-H226 lung),growth (NCI-H322M lung),growth (HOP-62 NSCLC),growth (NCI-H460 lung),growth (HOP-92 NSCLC),growth (NCI-H522 lung),growth (A549/ATCC NSCLC),growth (786-0 renal),growth (COLO 205 colon)
O=C(N/N=C/C=C\c1ccccc1)C(=O)N/N=C/C=C/c1ccccc1,103%,111%,123%,107%,117%,115%,124%,109%,104%,122%
CC(O)CN1CCCCC1 (stereo not given),100%,106%,111%,122%,104%,111%,88.8%,105%,105%,111%
CN(CCCCN(C[C@H]1Cc2ncccc2CN1)[C@H]1CCCc2cccnc21)C1CCC(F)(F)CC1,107%,78.4%,95.5%,68.2%,99.5%,70.5%,89.6%,84%,82.5%,87.8%
COc1ccc(-c2cc3c(OC)c(OC)c(OC)cc3oc2=O)cc1,59.1%,83.1%,77%,50.4%,13.8%,30.6%,-11.7% (active),47.7%,57.2%,31.5%
CCN(CC)c1ccc(CNc2ccnc3ccccc23)cc1,28.8%,58.6%,70.6%,66%,55.2%,-6.79% (active),56.2%,58.9%,72.5%,25.6%
O=C(NS(=O)(=O)c1ccccc1)n1cc(-c2ccncc2)c(-c2ccc(Cl)c(O)c2)n1,104%,103%,103%,119%,107%,99.6%,85.4%,98.3%,100%,111%
COc1ccc(/C=C(\C#N)c2cc(OC)c3c(c2)OCO3)cc1,37.5%,26.7%,44%,35.8%,5.33% (active),43.6%,-8.84% (active),15.4%,20%,-41% (active)
COc1ccc2c(c1)C(c1cc(OC)c3c(c1)OCO3)C1=C(COC1=O)N2 (stereo not given),38.2%,27.5%,51.4%,36.5%,6.63% (active),26.9%,-38.5% (active),14.7%,29.5%,-22.6% (active)
CN1CCN(Cc2ccc(NC(=O)c3cncc(C#Cc4cnc(N)c5cnccc45)c3)cc2C(F)(F)F)CC1,4.51% (active),-28.4% (active),13%,-23.7% (active),-9.5% (active),-58.6% (active),10.8%,20%,23.1%,-20.2% (active)
OCc1ncc(-c2ccccc2)s1,93.1%,125%,173%,96.9%,102%,91.3%,97.5%,110%,60%,114%
Cc1ccc(-c2csc(NC(=O)CCCCl)n2)cc1,93.1%,78.5%,87.4%,101%,103%,74.8%,83.5%,90.5%,87.3%,112%
N#Cc1c(-c2ccccc2)cc(-c2ccccc2)n(CC(=O)NO)c1=O,53.1%,38.9%,81.2%,71.2%,83%,32%,-70.9% (active),54.4%,63.7%,58.6%
O=C1Nc2ccc3c(c2/C1=C\c1cc2c(cc1Br)OCO2)OCO3,19.5%,13.4%,1.4% (active),-21.3% (active),-31.2% (active),-5.47% (active),16.4%,27.9%,10.7%,-37.1% (active)
C/C(=N/NC(=S)Nc1ccccc1)c1nc2ccc(Cl)cc2[nH]1,-45.3% (active),-42.4% (active),-40.4% (active),-97.1% (active),-66.6% (active),-68.8% (active),-93.4% (active),-10.9% (active),-47.6% (active),-89.3% (active)
COc1ccc(-c2nc(N3CCCC3=O)sc2Br)cc1OC,95.7%,93.8%,96.6%,103%,108%,113%,89.1%,96.8%,97.5%,112%
Cc1cc(N/N=C/c2nc(-c3ccccc3)oc2C)c2cc(Br)ccc2n1,88.6%,88.3%,94.3%,87.5%,73.6%,71.9%,80.6%,87%,86.7%,85.6%
CC(=O)Nc1ccc(/C=C/C(=O)c2ccccc2)cc1,102%,102%,120%,97.1%,105%,74.7%,68.1%,92.6%,98.5%,112%
CCCCCc1cc[n+](CC(=O)c2ccc([N+](=O)[O-])cc2)cc1,69.6%,96.5%,107%,79.8%,49.6%,51.7%,45.7%,78.9%,96.5%,-5.18% (active)
COc1ccc(Nc2ncccc2C(=O)NCc2cn(Cc3cccc(Oc4ccccc4)c3)nn2)c(OC)c1,37.5%,73.5%,56.1%,41.7%,7.15% (active),62%,11.6%,39%,34%,4.54% (active)
Cn1c(=O)c2[nH]c(C3CC=CCC3)nc2n(C)c1=O (stereo not given),98.2%,103%,102%,90.5%,109%,70.1%,98%,106%,105%,97.4%
C=C(C)[C@@H]1CC[C@]2(C(=O)O)CC[C@]3(C)[C@H](CC[C@@H]4[C@@]5(C)C[C@@H](CC#Cc6ccc(C(F)(F)F)cc6)[C@H](O)C(C)(C)[C@@H]5CC[C@]43C)[C@@H]12,2.55% (active),3.81% (active),35.2%,10%,15.1%,-16.9% (active),-19.1% (active),10.3%,19.2%,21.1%
CN1CCN(CCCOc2ccc3nc(Nc4ccc(Cl)c(C(F)(F)F)c4)ccc3c2)CC1,67.3%,88.9%,53.6%,57.8%,44.4%,43%,90.2%,55.3%,68.6%,-40.7% (active)
O=c1[nH]c(NCc2ccccc2)nc2nc(Nc3ccc(NC(=S)Nc4ccccc4)cc3)nc(-c3ccc(O)cc3O)c12,99.4%,89.6%,140%,105%,109%,89.5%,54.2%,41.6%,104%,110%
O=C(Nc1cccc(-n2cc(-c3ccncc3)c(-c3ccc(Cl)c(O)c3)n2)c1)c1ccccc1,90.8%,89.6%,89.2%,46.7%,48.7%,3.59% (active),42.3%,52.6%,76.1%,100%
NNc1cccc(/C=C/c2ccccc2)cc1=O,73.1%,83%,71.1%,71.1%,27.5%,59.8%,57.7%,64.6%,69.1%,70.6%
O=c1[nH]c(-c2ccccc2)nc(CN2CCCCC2)c1O,103%,108%,136%,112%,109%,92.8%,116%,111%,102%,113%
COc1cccc(/C=C/C(=O)Nc2cc(OC)c3c(c2)OCO3)c1,97.1%,99.2%,102%,99.7%,100%,86.5%,87.4%,98.3%,91.3%,109%
CC(C)(C)c1[nH]nc2c1C(c1cc3ccccc3[nH]c1=O)Nc1cc(C(=O)Nc3ccc(Cl)cc3)ccc1N2 (stereo not given),78.9%,105%,78.6%,83.6%,74.1%,86.1%,74.5%,89.6%,66.1%,83.6%
